# From PubChem
# Most compounds without a hit are left out; they make up all but 8.3% or so of the library.
# Marburg entry inh: blocks Marburg virus binding to or entry into cells | Potency, µM (highest dose often 37.8 µM), hits mostly inhibitors | Marburg virus pseudotyped entry inhibition, cell reporter | 1.8% of 300,000 active; calls by dose curve; tested in HEK293 cells
# FMDV antiviral: antivirals against foot and mouth disease virus; FMDV antiviral cell-based qHTS; Potency, µM (doses to about 57.9 µM), hits mostly inhibitors; 1.2% of 410,000 active; AID 1159524; calls by dose curve; tested in HEK293T cells; note: read-out not given here; nearly all actives have a fitted effect of over 45% in size
# Lassa entry inh: Lassa virus entry inhibition; Lassa virus pseudotype entry inhibition, cell reporter; Potency, µM (top dose mostly 37.9 µM), most hits filed as inhibitors; 1.2% of 300,000 active; calls by dose curve; tested in HEK293 cells; note: nearly all actives have a fitted effect of over 50% in size
# FBPA Giardia inh: Giardia lamblia aldolase inhibition; A8B2U2; purified Giardia FBPA; Potency, µM (top dose mostly 59.6 µM), usual class: inhibitors; 0.71% of 290,000 active; note: nearly all actives have a fitted effect of over 55% in size
# Target sequence (A8B2U2 whole entry, looked up): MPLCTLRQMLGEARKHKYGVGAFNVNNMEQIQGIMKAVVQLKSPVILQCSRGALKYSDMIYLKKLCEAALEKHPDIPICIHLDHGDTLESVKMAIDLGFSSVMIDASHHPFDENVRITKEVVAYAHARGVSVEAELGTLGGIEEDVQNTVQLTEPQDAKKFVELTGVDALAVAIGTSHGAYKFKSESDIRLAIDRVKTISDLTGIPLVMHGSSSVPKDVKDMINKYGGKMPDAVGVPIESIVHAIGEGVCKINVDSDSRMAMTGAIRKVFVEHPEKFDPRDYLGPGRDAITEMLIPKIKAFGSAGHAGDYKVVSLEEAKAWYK
#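 40 nM FBPA preincubated 10 min at RT with compound (up to 57.5 uM final), then substrate plus GAPDH/TPI/NAD/arsenate coupling and diaphorase/resazurin added. Fluorescence read after 20 min at RT, 525/598 nm.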
# HCMV inh: inhibitors of human cytomegalovirus; HFF cells, HCMV-luciferase reporter, 72 h; stronger effect = lower value; activity change, negative = inhibition, % at 57.5 µM; 4.5% of 410,000 active; AID 1259415; in the data active = activity change below about -60%; inconclusive = no clear call, values can overlap the other calls; inactive = above about -39%
#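 Two compound doses tested in HFFs infected with HCMV-luciferase, MOI 1 PFU/cell, 72 h at 37C. Lysate luminescence read with OneGlo; data normalized against buffer-only and 10uM Salinomycin inhibitor controls.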
# HCV inh: blocks hepatitis C virus; Huh7.5.1 HCVcc-Cre infection, luciferase reporter, 44 h; Potency, µM (doses to about 41.8 µM), hits mostly inhibitors; 3.4% of 340,000 active
#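 Luciferase read-out (15 sec integration) after a 15 min room-temperature substrate step quantifies HCVcc-Cre infection. Cells, 1,000 per well, had compound added 4 h post-plating, then virus at ~0.5 moi, and were cultured 44 h.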
# G2M arrest HeLa: inducers of G2/M cell cycle arrest in HeLa cells; HeLa cell cycle G2/M arrest, Hoechst DNA content imaging; Potency, µM, usual class: inhibitors; shares compounds with Marburg entry inh; AID 2441; 60% of 25 active
# WI-38 cytotox: counter-screen for perinucleolar compartment inhibitors: WI-38 cytotoxicity. shares compounds with Marburg entry inh. 120 tested, under 10 active. Potency, µM (series often up to 46.1 µM), usual class: inhibitors. WI-38 normal lung fibroblasts, ATPLite luminescence ATP viability, 24 h
# PNC assembly inh: confirmation of perinucleolar compartment assembly inhibitors. shares compounds with Marburg entry inh. PC3M PTB-GFP, PNC prevalence imaging, 16 h. Potency, µM (titrated, usually from 46.1 µM), hits mostly inhibitors. 50% of 120 active
# PC3M caspase: activates caspase 3/7 in PC3M cells in PNC counter-screen; shares compounds with Marburg entry inh; PC3M-GFP caspase 3/7 activation, luminescence, 24 h; activity change, positive = activation, % at 46.1 µM; 120 tested, under 10 active
# Hits are given with their value; - = inactive; ? = inconclusive; . = no result given; ! = not confirmed by another sample; [ ] = dose if it differs, or a comment. Unless noted, calls come from the whole dose curve; as a rule, active = well fitted curve in the direction sought with a large enough effect; inconclusive = small, poorly fitted or top-dose-only effect, or another doubt; inactive = no such curve, though single readings can be large; an effect the other way counts as inactive or inconclusive.
SMILES,Marburg entry inh,FMDV antiviral,Lassa entry inh,FBPA Giardia inh,HCMV inh,HCV inh,WI-38 cytotox,PNC assembly inh,PC3M caspase,others
O=C(NCc1cccs1)C1CC(c2ccc(Cl)cc2)=NO1 (centres undefined),?,-,.,-,-,-,.,.,.,
CC1=C(C(=O)O)N2C(=O)[C@@H](NC(=O)[C@@H](N)c3ccc(O)cc3)[C@@H]2SC1,.,.,.,-,.,.,.,.,.,
CC(C)Cc1nn2c(=O)cc(COC(=O)c3cccc(NC(=O)c4cccs4)c3)nc2s1,.,-,-,.,-,.,.,.,.,
O=C(Cc1cccs1)Nc1nc2c(s1)CCCC2,0.58µM,-,2.6µM,-,-73,?,-,8.9µM,-,
COc1ccc(-c2cc(C#N)nc(N3CCN(C)CC3)n2)cc1,?,-,-,-,-,13µM,-,?,-,
Cn1cc(CN2CCCCC2CO)c(-c2ccc(Oc3ccccc3)cc2)n1 (centres undefined),?,-,-,-,-,-,.,.,.,
C[C@H](CO)N1C[C@H](C)[C@@H](CN(C)C(=O)Nc2ccc(N3CCN(C)CC3)cc2)OCc2cn(nn2)CCCC1=O,.,.,.,.,-,.,.,.,.,
Nc1nc(N)c2nc(-c3ccccc3)c(N)nc2n1,2.8µM!,-,?,-,?,-[8.37 µM],.,.,.,G2M arrest HeLa=10
COc1cc(C(=O)Oc2ccccc2/C=N/NC(=O)c2ccc(Cl)cc2)cc(OC)c1OC,12µM,-,11µM,-,-99,2.8µM,?,?,-,
O=C(NS(=O)(=O)c1ccc(F)cc1)O[C@@H]1C(=O)c2cc(Br)ccc2O[C@H]1c1ccc2c(c1)OCO2,?,.,.,-,.,.,.,.,.,
COc1ccc(C(=O)Nc2nc3c(s2)CCCC3)cc1S(=O)(=O)N1CCCc2ccccc21,?,-,?,-,-66,?,-,5µM,-,
CC(C)(C)c1nc(SCC(=O)Nc2nc3c(s2)CCCC3)c2ccccc2n1,1µM,.,1µM,-,-61,?,-,7.1µM,-,
CCCNC(=O)c1n[nH]c(=O)c2ccccc12,-,-,-,-,-,-,.,.,.,
O=C1C(Nc2ccccc2)=C/C(=N/S(=O)(=O)c2cccs2)c2ccccc21,4.1µM,?,?,?,.,4µM,28µM,?,?,
COc1ccc(-c2nc(CCl)cs2)cc1,.,-,.,-,-,-,.,.,.,
CC12CCC(C(=O)NC(c3ccccc3)c3ccccc3)(OC1=O)C2(C)C (centres undefined),-,?,?,-,-,-,-,-,-,
COc1cccc(C(=O)Nc2ccc(C(=O)OCc3cc(=O)n4cc(C)sc4n3)cc2)c1,.,-,-,.,?,.,.,.,.,
O=c1[nH]cnc2c1C(c1ccccc1[N+](=O)[O-])c1c(nc[nH]c1=O)O2,-,-,-,-,-,-,?,-,-,
CCC(=O)C[C@@H](NC(=O)OC)c1ccc(F)cc1,-,.,.,.,.,.,.,.,.,
COc1cccc(-c2ccc3c(c2)N(Cc2cccc(F)c2)C(=O)C(C)S3)c1 (centres undefined),.,?,.,.,-,.,.,.,.,
CC(=O)Nc1ccc(S(=O)(=O)Oc2ccc3c(c2)C(C)=CC(C)(C)N3)cc1,?,.,0.82µM,-,.,?,-,5µM,-,
CC(=O)Nc1cccc(Oc2ncnc3scc(-c4ccc(C)cc4)c23)c1,-,?,?,-,-66,?,-,-,-,
CCOC(=O)Cn1c(-c2nonc2NC(=O)c2ccccc2F)nc2ccccc21,0.28µM,-,0.28µM,-,-98,?,?,4.5µM,-,
Cc1cc(C(=O)Cn2nnc3ccccc3c2=O)c(C)n1-c1ccccc1F,3.2µM,?,1.1µM,-,-87,?,14µM,4.5µM,-,
Cc1[nH]n(-c2ncc(-c3ccc(Cl)cc3)s2)c(=O)c1C(c1ccc(Cl)cc1)C(C#N)C#N (centres undefined),?,?,-,-,.,-,.,.,.,
SMILES,Marburg entry inh,FMDV antiviral,Lassa entry inh,FBPA Giardia inh,HCMV inh,HCV inh,WI-38 cytotox,PNC assembly inh,PC3M caspase,others
CCOc1ccc(OCC)c(NC(=O)c2cc(S(=O)(=O)N3CCCC3)cn2C)c1,.,-,-,.,-,.,.,.,.,
CCc1ccc(NC(=O)c2ccc(F)c(S(=O)(=O)N(CC)c3ccccc3)c2)cc1,?,?,?,-,-,?,.,.,.,
COc1ccc2[nH]c3c(c2c1)CCN1C(=O)N([C@@H](C)C(=O)NCc2c(F)cccc2Cl)C(=O)[C@]31C,.,?,.,-,-,?,.,.,.,
O=C1OC2(CCCCC2)CC2=C1C1O[C@](CCCCN3C(=O)c4ccccc4C3=O)(Cc3ccccc31)O2,.,.,.,-[12.9 µM],.,.,.,.,.,
CCCCCCOC(=O)C(C#N)c1nc2ccccc2nc1N1CCOCC1 (centres undefined),-,-,-,-,-,-,.,.,.,
CC(NC(=O)C1CCN(S(=O)(=O)c2cccc3cccnc23)CC1)c1ccccc1 (centres undefined),.,-,.,.,-,-,.,.,.,
CCN=c1scc(-c2ccccc2)n1/N=C/c1ccccn1,?,?,1.5µM,-,.,?,16µM,4µM,-,
Cc1ccccc1C(=O)NNC(=S)Nc1cccc(C(F)(F)F)c1,?,-,?,-,-,?,-,-,-,
OC1(c2cccs2)CN(c2ccccc2)C2=[N+]1CCCC2 (centres undefined),-,-,-,-,-,-,.,.,.,
CCOC(=O)c1nnc(-c2ccc(C)cc2)nc1Sc1cccc(Cl)c1,?,-,-,-,-,-,.,.,.,
CCN(CC(=O)NCc1ccc(F)cc1)S(=O)(=O)c1ccc(C)cc1,.,-,.,-,?,-,.,.,.,
COC(=O)c1c(-c2ccccc2)csc1NC(=O)c1c(-c2ccccc2)noc1C,1µM,?,0.89µM,-,-79,?,-,4µM,-,
O=c1n(-c2ccccc2)c(=O)n2n1CC[C@@H]1/C(=N/OC[C@@H](O)COCc3ccco3)[C@H]3O[C@H]3[C@@H](O)[C@@H]12,-,.,.,.,.,.,.,.,.,
O=C(NC(Cc1c[nH]c2ccccc12)C(=O)Nc1ccc(OC(F)(F)F)cc1)c1cccs1 (centres undefined),2.6µM,?,2.1µM,-,-97,?,-,7.1µM,-,
Cc1ccc(NC2=C/C(=N/S(=O)(=O)c3cccs3)c3ccccc3C2=O)cc1,4.6µM,7.9µM,4.1µM,?,-102,?,32µM,25µM,?,
C=CCN=c1scc(-c2ccccc2)n1/N=C/c1ccccn1,2.8µM,-,?,-,-99,14µM,?,2µM,-,
COc1cc2c(cc1OC)CN(CC(=O)Nc1ccc(Cl)cc1Cl)CC2,-,-,?,-,?,-,.,.,.,
O=C(COC(=O)Cc1ccsc1)NCC1CCCCC1,-,-,-,-,-,-,-,-,-,
O=C(Nc1nc2c(s1)CCCC2)c1cccs1,?,-,?,-,-,?,.,.,.,
O=C(NCc1ccco1)C1CCN(Cc2ccc(F)cc2)CC1,-,-,-,-,-,-,-,-,-,
